The structures appear in SMILES notation. Activity calls are given as the source filed them. How the source made its calls: active means hit-call score of the fitted dose curve at least 0.9, where 1 is the maximum; inactive means score below 0.9.

Settings in all cases: mRNA level, 48 h; actives raise or lower the signal
Read-out in test [1]: Alkaline Phosphatase, Placental (ALPP) gene, ALPP (gene 250)
Put plainly: LTEA_HepaRG_ALPP: Life Technologies and Expression Analysis (LTEA) Assay for Alkaline Phosphatase, Placental (ALPP) gene using HepaRG (AID 2283468). A digest of the protocol: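 ALPP transcript level, measured by qRT-PCR and normalized to three housekeeping genes (ACTB, GAPDH, POLR2A), after 48 h dosing of differentiated HepaRG in serum-free induction medium. Top concentration 100 uM with half-log dilutions (8 points, 0.5% DMSO, duplicates); bidirectional fitting relative to DMSO.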

Read-out in test [2]: Bcl-2 (BAD) gene, BAD (gene 572)
Put plainly: LTEA_HepaRG_BAD: Life Technologies and Expression Analysis (LTEA) Assay for Bcl-2 (BAD) gene using HepaRG (AID 2283469). A digest of the protocol: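 Differentiated human HepaRG cells in serum-free induction medium were exposed in duplicate for 48 h to eight concentrations (top 100 uM, half-log steps, 0.5% DMSO). BAD mRNA was quantified by qRT-PCR normalised to ACTB, GAPDH and POLR2A, with bidirectional fitting versus DMSO.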

Read-out in test [3]: Bcl-2 (BAX) gene, BAX (gene 581)
Briefly: LTEA_HepaRG_BAX: Life Technologies and Expression Analysis (LTEA) Assay for Bcl-2 (BAX) gene using HepaRG (AID 2283470). Put shortly:
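Differentiated HepaRG cells exposed 48 h in serum-free induction medium, eight half-log concentrations from 100 uM, in duplicate, 0.5% DMSO vehicle. BAX mRNA by TaqMan qRT-PCR, normalised to ACTB, GAPDH and POLR2A.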

Read-out in test [4]: Alpha-fetoprotein (AFP) gene, AFP (gene 174)
Briefly: LTEA_HepaRG_AFP: Life Technologies and Expression Analysis (LTEA) Assay for Alpha-fetoprotein (AFP) gene using HepaRG (AID 2283472). A digest of the protocol:
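Differentiated human HepaRG cells exposed 48 h in serum-free induction medium, 8-point half-log series from 100 uM in 0.5% DMSO, duplicate. AFP mRNA by qRT-PCR, normalized to ACTB, GAPDH, POLR2A; bidirectional fit vs DMSO.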

Read-out in a further test: BCL2L11 (gene 10018)
Put plainly: LTEA_HepaRG_BCL2L11: Life Technologies and Expression Analysis (LTEA) Assay for Bcl-2 (BCL2L11) gene using HepaRG (AID 2283473). A digest of the protocol: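 BCL2L11 transcript levels are measured by Fluidigm qRT-PCR, normalized to three housekeeping genes. HepaRG cultures were plated 48 h, then treated 48 h with test chemical (top 100 uM, half-log, 0.5% DMSO vehicle); curves were fitted bidirectionally against DMSO.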

Read-out in test [5]: Apolipoprotein A-V (APOA5) gene, APOA5 (gene 116519)
Put plainly: LTEA_HepaRG_APOA5: Life Technologies and Expression Analysis (LTEA) Assay for Apolipoprotein A-V (APOA5) gene using HepaRG (AID 2283474). A digest of the protocol: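 APOA5 transcript levels were quantified by qRT-PCR, normalized to three housekeeping genes, after 48 h chemical treatment of HepaRG cells (8 points, 100 uM maximum, half-log steps, 0.5% DMSO). Curves fitted in both directions against vehicle.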

Read-out in test [6]: Apoptosis regulator Bcl-2 (Homo sapiens) (UniProt P10415)
Briefly: LTEA_HepaRG_BCL2: Life Technologies and Expression Analysis (LTEA) Assay for Bcl-2 gene using HepaRG (AID 2283475). A digest of the protocol: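 Differentiated human HepaRG cells in serum-free induction medium exposed 48 h, in duplicate, to 8-point half-log series from 100 uM in 0.5% DMSO. BCL2 mRNA by qRT-PCR (TaqMan/Fluidigm), normalized to ACTB, GAPDH, POLR2A; bidirectional fit against DMSO.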

Read-out in test [7]: Bcl-2 (BID) gene, BID (gene 637)
Put plainly: LTEA_HepaRG_BID: Life Technologies and Expression Analysis (LTEA) Assay for Bcl-2 (BID) gene using HepaRG (AID 2283476). Put shortly: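 Gene expression by qRT-PCR in HepaRG cells after 48 h exposure, duplicate wells, eight half-log concentrations topping at 100 uM in 0.5% DMSO. Normalized to ACTB, GAPDH, POLR2A; bidirectional fitting relative to DMSO.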

Read-out in another test: Caspase-3 (Homo sapiens) (UniProt P42574)
Briefly: LTEA_HepaRG_CASP3: Life Technologies and Expression Analysis (LTEA) Assay for cysteine-aspartic acid protease (CASP3) using HepaRG (AID 2283477). Put shortly:
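Expression of CASP3 was quantified by TaqMan qRT-PCR against three housekeeping genes (ACTB, GAPDH, POLR2A), bidirectionally versus 0.5% DMSO. HepaRG cultures received compounds in duplicate, top 100 uM with half-log steps, for 48 h in serum-free induction medium.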

Read-out in test [8]: Cytochrome P450 (CYP24A1), CYP24A1 (gene 1591)
Briefly: LTEA_HepaRG_CYP24A1: Life Technologies and Expression Analysis (LTEA) Assay for Cytochrome P450 (CYP24A1) using HepaRG (AID 2283478). A digest of the protocol:
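mRNA of CYP24A1 quantified by TaqMan qRT-PCR (ACTB/GAPDH/POLR2A normalization) after 48 h chemical exposure of HepaRG cells, top concentration 100 uM, half-log steps, 0.5% DMSO vehicle, duplicates. Curves fitted bidirectionally against DMSO baseline.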

Read-out in test [9]: Cytochrome P450 (CYP1A2), CYP1A2 (gene 1544)
Briefly: LTEA_HepaRG_CYP1A2: Life Technologies and Expression Analysis (LTEA) Assay for Cytochrome P450 (CYP1A2) using HepaRG (AID 2283479). A digest of the protocol:
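CYP1A2 transcript measured by TaqMan qRT-PCR against three housekeeping genes after 48-hour chemical exposure of HepaRG cells. Eight-point half-log series topping at 100 uM in 0.5% DMSO, duplicates; gain or loss fitted relative to vehicle.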

Read-out in test [10]: cysteine-aspartic acid protease (CASP8), CASP8 (gene 841)
Put plainly: LTEA_HepaRG_CASP8: Life Technologies and Expression Analysis (LTEA) Assay for cysteine-aspartic acid protease (CASP8) using HepaRG (AID 2283480). A digest of the protocol: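 Differentiated human HepaRG cells, plated 48 h then switched to serum-free induction medium, were exposed in duplicate for 48 h to 8 half-log concentrations up to 100 uM in 0.5% DMSO. CASP8 mRNA was quantified by qRT-PCR, normalized to ACTB/GAPDH/POLR2A.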

Read-out in test [11]: Cytochrome P450 (CYP2B6), CYP2B6 (gene 1555)
Put plainly: LTEA_HepaRG_CYP2B6: Life Technologies and Expression Analysis (LTEA) Assay for Cytochrome P450 (CYP2B6) using HepaRG (AID 2283481). Put shortly:
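CYP2B6 transcript level quantified by qRT-PCR against three housekeeping genes, fitted bidirectionally relative to DMSO. HepaRG cultures received chemicals for 48 h, 8-point half-log series from 100 uM in 0.5% DMSO, duplicate wells, serum-free induction medium.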

Read-out in test [12]: Cytochrome P450 2C19 (Homo sapiens) (UniProt P33261)
Put plainly: LTEA_HepaRG_CYP2C19: Life Technologies and Expression Analysis (LTEA) Assay for CYP2C19 using HepaRG (AID 2283482). Put shortly:
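CYP2C19 transcript levels by qRT-PCR, normalized to three housekeeping genes, in HepaRG cells after 48 h chemical exposure. Eight-point half-log series topping at 100 uM, 0.5% DMSO vehicle. Increases and decreases both fitted against DMSO.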

Read-out in the next test: CYP2C8 (gene 1558)
Briefly: LTEA_HepaRG_CYP2C8: Life Technologies and Expression Analysis (LTEA) Assay for CYP2C8 using HepaRG (AID 2283483). Put shortly:
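Differentiated human HepaRG cells were exposed for 48 h in serum-free induction medium to eight half-log concentrations up to 100 uM in 0.5% DMSO, in duplicate. CYP2C8 mRNA was measured by TaqMan qRT-PCR, normalized to ACTB, GAPDH and POLR2A, and fitted bidirectionally against DMSO.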

Read-out in a further test: CYP2C9 (gene 1559)
Put plainly: LTEA_HepaRG_CYP2C9: Life Technologies and Expression Analysis (LTEA) Assay for CYP2C9 using HepaRG (AID 2283484). Put shortly:
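Differentiated human HepaRG cells were exposed 48 h in serum-free induction medium to eight half-log concentrations up to 100 uM in 0.5% DMSO. CYP2C9 mRNA was measured by qRT-PCR, normalized to ACTB, GAPDH and POLR2A, and fitted bidirectionally against DMSO.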

Read-out in the next test: CYP2E1 (gene 1571)
Briefly: LTEA_HepaRG_CYP2E1: Life Technologies and Expression Analysis (LTEA) Assay for CYP2E1 using HepaRG (AID 2283485). A digest of the protocol:
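HepaRG cells, plated 48 h, then exposed 48 h in serum-free induction medium to eight half-log concentrations from 100 uM in 0.5% DMSO, duplicate. CYP2E1 mRNA by qRT-PCR, normalized to ACTB/GAPDH/POLR2A; bidirectional fit versus DMSO.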

Read-out in a further test: CYP4A11 (gene 1579)
Put plainly: LTEA_HepaRG_CYP4A11: Life Technologies and Expression Analysis (LTEA) Assay for CYP4A11 using HepaRG (AID 2283486). A digest of the protocol: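 Readout is CYP4A11 transcript level by qRT-PCR, normalized to three housekeeping genes and fitted bidirectionally against 0.5% DMSO. Human HepaRG cells were treated 48 h, in duplicate, with an 8-point half-log series topping at 100 uM.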

Read-out in test [13]: Cytochrome P450 3A4 (Homo sapiens) (UniProt P08684)
Briefly: LTEA_HepaRG_CYP3A4: Life Technologies and Expression Analysis (LTEA) Assay for CYP3A4 using HepaRG (AID 2283487). A digest of the protocol:
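In a human hepatic line (HepaRG), duplicate wells were treated 48 h with up to 100 uM chemical in half-log dilutions. Endpoint: CYP3A4 mRNA induction or loss relative to 0.5% DMSO vehicle, by qRT-PCR.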

Read-out in test [14]: adenosine kinase (ADK) gene, ADK (gene 132)
Put plainly: LTEA_HepaRG_ADK: Life Technologies and Expression Analysis (LTEA) Assay for adenosine kinase (ADK) gene using HepaRG (AID 2283471). A digest of the protocol:
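Following 48 h exposure of HepaRG cells in 0.5% DMSO (top concentration 100 uM, duplicate wells), ADK mRNA induction or suppression was measured by qRT-PCR, normalised to ACTB/GAPDH/POLR2A, and fitted bidirectionally relative to vehicle.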

Cytochrome P450 2C19 (Homo sapiens), sequence (P33261 whole entry, looked up): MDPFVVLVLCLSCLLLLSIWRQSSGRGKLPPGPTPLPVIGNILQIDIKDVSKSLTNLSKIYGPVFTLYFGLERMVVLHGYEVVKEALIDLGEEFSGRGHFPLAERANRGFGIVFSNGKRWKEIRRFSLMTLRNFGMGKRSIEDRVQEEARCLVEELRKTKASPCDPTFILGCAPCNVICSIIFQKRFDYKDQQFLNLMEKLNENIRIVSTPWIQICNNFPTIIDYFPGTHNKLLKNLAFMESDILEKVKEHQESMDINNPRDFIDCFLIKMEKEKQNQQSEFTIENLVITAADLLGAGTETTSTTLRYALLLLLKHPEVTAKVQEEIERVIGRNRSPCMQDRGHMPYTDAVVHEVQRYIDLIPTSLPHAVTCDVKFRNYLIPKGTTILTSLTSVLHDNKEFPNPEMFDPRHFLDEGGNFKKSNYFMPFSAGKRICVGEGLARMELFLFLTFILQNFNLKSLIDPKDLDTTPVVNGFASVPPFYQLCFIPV
Cytochrome P450 3A4 (Homo sapiens), sequence (P08684 whole entry, looked up): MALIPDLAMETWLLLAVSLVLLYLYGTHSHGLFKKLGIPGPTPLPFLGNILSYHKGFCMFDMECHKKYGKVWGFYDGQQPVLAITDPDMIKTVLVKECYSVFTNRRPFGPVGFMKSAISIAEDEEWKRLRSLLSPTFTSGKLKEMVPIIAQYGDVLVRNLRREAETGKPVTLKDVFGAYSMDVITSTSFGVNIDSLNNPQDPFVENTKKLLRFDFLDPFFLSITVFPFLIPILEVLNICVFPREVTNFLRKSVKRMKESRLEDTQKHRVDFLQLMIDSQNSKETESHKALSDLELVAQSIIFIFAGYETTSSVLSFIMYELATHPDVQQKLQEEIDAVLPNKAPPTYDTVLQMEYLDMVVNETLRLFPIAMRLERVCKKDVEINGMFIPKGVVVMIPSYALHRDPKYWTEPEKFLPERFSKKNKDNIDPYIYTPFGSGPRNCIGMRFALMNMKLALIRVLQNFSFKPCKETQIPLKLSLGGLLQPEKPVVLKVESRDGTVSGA
Caspase-3 (Homo sapiens), sequence (P42574 whole entry, looked up): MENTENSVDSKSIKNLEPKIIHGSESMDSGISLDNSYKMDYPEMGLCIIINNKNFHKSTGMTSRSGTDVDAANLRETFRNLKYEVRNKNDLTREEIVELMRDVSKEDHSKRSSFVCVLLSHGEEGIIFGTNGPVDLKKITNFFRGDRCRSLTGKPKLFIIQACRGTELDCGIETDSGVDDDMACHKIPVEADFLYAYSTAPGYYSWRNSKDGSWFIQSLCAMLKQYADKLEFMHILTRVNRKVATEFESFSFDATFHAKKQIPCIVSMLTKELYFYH
Apoptosis regulator Bcl-2 (Homo sapiens), sequence (P10415 whole entry, looked up): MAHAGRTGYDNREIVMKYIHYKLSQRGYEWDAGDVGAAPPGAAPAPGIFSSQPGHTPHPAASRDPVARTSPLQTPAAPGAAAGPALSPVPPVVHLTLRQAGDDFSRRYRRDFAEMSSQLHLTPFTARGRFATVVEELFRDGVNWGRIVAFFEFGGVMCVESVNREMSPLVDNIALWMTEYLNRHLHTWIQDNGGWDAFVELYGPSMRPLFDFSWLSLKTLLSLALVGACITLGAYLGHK

The AC50 is the concentration at which the activity in the assay is half-maximal. As to `CC1(C(=O)Nc2ccc(O)c(Cl)c2Cl)CCCCC1`, the compound was called inactive (in [1]; in test [2]; in [3]; in [4]; with BCL2L11 (gene 10018); in test [5]). In addition, the call (in test [6]; in [7]; with Caspase-3 (Homo sapiens); in test [8]; in [9]; in test [10]) was inactive. Also, the compound was called inactive (in test [11]; in test [12]; with CYP2C8 (gene 1558); with CYP2C9 (gene 1559); with CYP2E1 (gene 1571); with CYP4A11 (gene 1579)). Moreover, the AC50 in [13] is 21.4 µM (active).

Take `Cc1nn(-c2cc(NS(C)(=O)=O)c(Cl)cc2Cl)c(=O)n1C(F)F`: the result (in [1]; in [2]; in test [3]; in [4]; with BCL2L11 (gene 10018); in test [5]) was inactive. For the same compound, the result (in test [6]; in test [7]; with Caspase-3 (Homo sapiens); in test [8]; in test [9]; in [10]) was inactive. The outcome in the test with CYP2C8 (gene 1558), with CYP2C9 (gene 1559) and with CYP4A11 (gene 1579) was inactive. For the same compound, the concentration at half-maximal activity (AC50) is 11.8 µM (active) in [11], 6.21 µM (active) in test [12], 12.8 µM (active) with CYP2E1 (gene 1571) and 3.03 µM (active) in [13].

On to `CSC1=N[C@@](C)(c2ccccc2)C(=O)N1Nc1ccccc1`, for which the AC50 is 13.3 µM (active) in test [1]; 35.2 µM (active) in test [4]; 12.6 µM (active) with BCL2L11 (gene 10018); 33.8 µM (active) in [5]; 30.2 µM (active) in [6]; 25.4 µM (active) in test [9]. The AC50 in [11] was 30.8 µM (active); in [12] it was 38.1 µM (active); in the test with CYP2C8 (gene 1558), 34.6 µM (active); in the test with CYP2C9 (gene 1559), 33.8 µM (active); with CYP2E1 (gene 1571), 20.9 µM (active); in the test with CYP4A11 (gene 1579), 27.1 µM (active). Further, the concentration at half-maximal activity (AC50) in test [13] was 67.6 µM (active). For the same compound, the call (in [2]; in [3]; in [14]; in test [7]; in the test with Caspase-3 (Homo sapiens); in test [8]) was inactive. In addition, the compound was classed as inactive in test [10].

The values are drawn from PubChem BioAssay (EPA / NIEHS).
